# In ChEMBL document CHEMBL1157539, “Thousands of chemical starting points for antimalarial lead identification” (Nature, 2010):
# “And” between values parts separate entries of the source, which are not always exact repeats. Equal entries are not always repeated.
# Key:
# Plasmodium falciparum [1] = assay: GSK_TCMDC: Inhibition of Plasmodium falciparum 3D7 in whole red blood cells, using parasite LDH activity as an index of growth. Test compounds present at 2uM; type: functional
# Plasmodium falciparum [2] = assay: GSK_TCMDC: Inhibition of Plasmodium falciparum Dd2 in whole red blood cells, using parasite LDH activity as an index of growth. Test compounds present at 2uM; type: functional
Compound,Inhibition (Plasmodium falciparum [1]),Inhibition (Plasmodium falciparum [2])
CCCc1cc2c3c(N)nc(N)nc3ccc2n1CC,96%,6%
Cc1nc(C)c(-c2ccc(Cl)cc2)c(O)c1I,93%,96%
Cc1ccccc1Cn1ccc2c3c(N)nc(N)nc3ccc21,100%,
Cl.Nc1nc(N)c2c(ccc3nn(Cc4ccccc4)cc32)n1,97%,88%
Cc1nc(C)c(-c2ccc(Oc3cc(Cl)cc(Cl)c3)cc2)c(O)c1Cl,96%,96%
CC(C)(C)c1ccc(-c2nc3c(ccc4nc(N)nc(N)c43)[nH]2)cc1.Cl,100%,100%
CC(=O)Nc1ccc(OCCCCCOc2ccc(NC(C)=O)cc2Cl)c(Cl)c1,93%,0%
Nc1nc(N)c2cc(Cc3ccccc3Cl)cnc2n1,93%,0%
COc1cc(Cc2cnc(N)nc2N)cc(OCCCCCCN)c1OC.Cl,96%,0%
Cc1nc(C)c(-c2ccc(Oc3cc(Cl)cc(Cl)c3)cc2)c(O)c1Br,96%,97%
Cc1cccc(Cn2ccc3c(N)nc(N)nc32)c1,82%,
Cl.N=C(N)c1ccc(OCCCCCOc2ccc(C(=N)N)cc2)cc1 [PENTAMIDINE HYDROCHLORIDE],99%,98%
Nc1nc(N)c2c(Sc3ccc(F)cc3)cccc2n1,88%,0%
Cc1nc2nc(N)nc(N)c2c(C)c1Cc1ccc([N+](=O)[O-])cc1.Cl,98%,11%
CCc1cc2c3c(N)nc(N)nc3ccc2n1C(C)(C)C,99%,
CCN(CC)c1ccc2nc(N)nc(N)c2c1.Cl,93%,0%
CCOc1cc(OCC)c2ccccc2c1CNCCCCCCNCc1c(OCC)cc(OCC)c2ccccc12.CS(=O)(=O)O,100%,89%
CCCCCCOc1ccc2ccccc2c1CNCCCCCCNCc1c(OCCCCCC)ccc2ccccc12.CS(=O)(=O)O,85%,55%
CCCc1ccc(Cc2cnc3nc(N)nc(N)c3c2C)cc1,98%,0%

Compound,Inhibition (Plasmodium falciparum [1]),Inhibition (Plasmodium falciparum [2])
Cl.c1ccc2c(CNCCCN3CCN(CCCNCc4c5ccccc5cc5ccccc45)CC3)c3ccccc3cc2c1,100%,100%
COc1ccc2c(c1CCNCCCCNCCc1c(OC)ccc3c1CCCC3)CCCC2.CS(=O)(=O)O,100%,25%
Cc1nc(C)c(-c2ccc(Sc3ccc(Cl)cc3)cc2)c(O)c1Br,98%,97%
CC(=NNC(S)=NCc1ccco1)c1ccccn1,99%,100%
CCOC(=O)N1CCN(CCCCCNc2cc(C)nc(NC(=N)Nc3ccc(Cl)cc3)n2)CC1.Cl,100%,0%
Nc1nc(N)c2c(Oc3cc(Cl)c(Cl)c(Cl)c3)cccc2n1,100%,92%
COc1cc(Cc2cnc(N)nc2N)cc(OCCCCCCC(=O)O)c1OC,90%,2%
COc1cc(Cc2cnc(N)nc2N)cc(OCCCC(=O)O)c1OC,84%,0%
Cc1ccc(Cn2ccc3c4c(N)nc(N)nc4ccc32)cc1,99%,
O=C(Nc1cccc(-c2cccc(-c3nc4ccccc4[nH]3)c2)c1)NC1CC1c1ccccc1 (configuration not stated),90% and 87%,22% and 27%
O=C(NCCCCN1CCN(c2nsc3ccccc23)CC1)c1ccccc1C(=O)NCCCCN1CCN(c2nsc3ccccc23)CC1,100%,22%
CN=C(N)c1ccc(NC(=O)C=Cc2ccc(C(=O)Nc3ccc(C(N)=NC)cc3)cc2)cc1.Cl,97%,100%
N=C(N)NC(=O)Nc1cc(F)c(Cl)c(Cl)c1,100%,100%
Cc1cc2c3c(N)nc(N)nc3ccc2n1C,95%,0%
Cc1nc(C)c(-c2ccc(Oc3ccc(Cl)c(Cl)c3)cc2)c(O)c1Cl,100%,97%
Cc1ccccc1OCCCc1c(C)nc(N)nc1N,97%,1%
Nc1nnc(-c2ccc(Cl)c(Br)c2)c(N)n1,86%,0%
CC(C)CNc1nc(N)nc2ccc3c(ccn3CC(C)C)c12,99%,51%
Cc1nc(C)c(-c2ccc(Oc3ccc(OC(F)(F)F)cc3)cc2)c(OC(=O)c2ccc(CN(C)C)cc2)c1Cl,98%,98%
